The whole screen tested about 360,000 compounds, of which about 2,700 (0.75%) were called active. The sample holds actives, similar compounds and a random draw of the others, so the mix is not that of the screen. Values without a mark were called inactive. No stated cut-off is given here; in the data, active means inhibition above about 4.5%; inactive means the rest.

This assay deals with Methionine sulfoxide reductase A (Bos taurus). Description: inhibition of methionine sulfoxide reductase A – biochemical, absorbance, bovine, HTS, primary screen (AID 651718).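 Further: 0% = vehicle wells with enzyme and 100% = reference inhibitor wells.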 Particulars: purified bovine MsrA, absorbance read-out; at 15.5 µM; hits give high values.
As to `O=C(O)c1ccccc1NC(=S)NC(NC(=O)c1ccccc1[N+](=O)[O-])C(Cl)(Cl)Cl` (stereo unspecified), the inhibition is 0.38%.

As for `Cc1nc(NC(=O)C(C)(C)C)sc1[N+](=O)[O-]`, the inhibition was 0.16%.

With `CCC1S/C(=N/N=C/c2ccco2)NC1=O` (stereo unspecified), the inhibition was 4.55% (active).

For `COC(=O)C1=C(C)N(Cc2ccc(F)cc2)C(=S)NC1c1cccc(Cl)c1` (stereo unspecified), the inhibition is 0%.

Consider `CC(C)C[C@H](NC(=O)CC1CCCC1)C(=O)N1CCC[C@H]1C(=O)NCc1ccccc1`, for which the inhibition is 0.9%.

`O=C(C(=O)N1CCC(CNS(=O)(=O)Cc2ccccc2)CC1)c1cc2ccccc2o1`: the inhibition was 1.99%.

Take `COc1ccc(/C=C2\N=C3CCCN3C2=O)cc1`: the inhibition was 4.73% (active).

Consider `Cc1ccc(C)c(CN2CCC(CNC(=O)C3CCCN(c4ncnc5c4nc4n5CCCCC4)C3)CC2)c1` (stereo unspecified), for which the inhibition was 1.23%.

Turning to `COc1ccc(C2=CN(Cc3ccccc3)C(c3ccc(OC)cc3)CC2=O)cc1` (stereo unspecified), the inhibition is -0.65%.

`NC(=S)NN=Cc1ccc(OC(=O)COc2cc(Cl)c(Cl)cc2Cl)cn1`: the inhibition was 4.84% (active).

For `CSC1=NCCN1C(=O)c1ccc(S(=O)(=O)N2CCOCC2)cc1`, the inhibition was 0.32%.

As to `Cc1cc(C(=O)N/N=C/c2ccc(O)c([N+](=O)[O-])c2)c(C)n1-c1ccc(F)cc1`, the inhibition was 4.88% (active).

`Cc1ccc(N2C(=O)CN=C2Nc2nc(C)cc(C)n2)cc1`: the inhibition is 6.56% (active).

For the compound `CC(=O)N1C[C@@H](CO)[C@@H](N(C)C(=O)C(C)(C)C)C[C@H]1c1ccccc1Br`, the inhibition is 0.66%.

As for `CC(=O)c1ccc(S(=O)(=O)NCC2CCN(C(=O)C(=O)c3cccs3)CC2)cc1`, the inhibition was 0.56%.

On to `COc1cccc(-c2ccc(SCC(=O)N3CCN(c4ccccc4)CC3)nn2)c1`, for which the inhibition was -0.38%.

For `O=C(OCc1cc2ccccc2[nH]c1=O)c1cccnc1`, the inhibition was -0.22%.

With `COc1ccc(/C=N\NC(=O)c2sc(N)nc2C)cc1OC`, the inhibition was 7.88% (active).

Take `CN1C(=O)CN2CCc3ccccc3C2c2cc(Cl)ccc21` (stereo unspecified): the inhibition is 1.04%.

Turning to `COc1ccc(/C=N/N(C)C2=NS(=O)(=O)c3ccccc32)cc1OC`, the inhibition is 1.42%.

With `O=C(Oc1c(-c2ccco2)oc2ccccc2c1=O)c1cccnc1`, the inhibition is 5.77% (active).

In the case of `N#Cc1ccc(OCCCN2CCC(C(O)(c3ccccc3)c3ccccc3)CC2)c(F)c1`, the inhibition was 2.13%.

As to `CC(C(=O)Nc1ccccc1-c1ccccc1)N1CCOCC1` (stereo unspecified), the inhibition was 0.29%.

For the compound `COC(=O)CSc1nnc(NC(=O)CCc2ccccc2)s1`, the inhibition was 0.95%.

On to `CC(C)Cc1oc(C(=O)O)cc1CN`, for which the inhibition is -1.34%.

Turning to `COC(=O)[C@]12C[C@H](CC(=O)NCc3ccc(C)o3)C(=O)N(CCC3=CCCCC3)C1=C[C@H](C(C)(C)C)O[C@@H]2C`, the inhibition was -0.16%.

With `COC(=O)[C@]12C[C@H](CC(=O)N3CCN(C(=O)C4CC4)CC3)C(=O)N(Cc3ccc4c(c3)OCO4)C1=C[C@H](C(C)(C)C)O[C@@H]2C`, the inhibition was -0.48%.

For `Cc1cc(N2CCN(C(=O)OC(C)(C)C)C[C@H]2C)ccc1N1CCN(Cc2ccccc2)[C@H](C)C1`, the inhibition is -0.82%.

Regarding `O=C(Cc1c[nH]c2ccccc12)N/N=C/c1cccc(F)c1`, the inhibition was 0.41%.

`O=c1[nH][nH]c2c1[C@H](c1ccc(Cl)cc1)O[C@H](CCc1ccccc1)C2`: the inhibition was -0.84%.

Regarding `COc1ccc(/C=C/C(=O)Nc2ccc(C34CC5CC(CC(O)(C5)C3)C4)cc2)cc1OC`, the inhibition is 2.4%.

For the compound `CCOC(=O)N1CCN(C(=O)C[C@H]2C[C@@]3(C(=O)OC)C(=C[C@H](C4CCCC4)O[C@@H]3C)N(Cc3ccccc3)C2=O)CC1`, the inhibition is -0.08%.

For the compound `O=C(CC(=O)c1cccnc1)c1ccccc1`, the inhibition is 2.87%.

As for `COc1ccc(NC(=O)NNC(=O)COc2cc(C)c(Cl)c(C)c2)c(OC)c1`, the inhibition is -0.36%.

`COCCN(C(=O)C(C)C)c1nnc(-c2ccc(C(C)(C)C)cc2)s1`: the inhibition is -0.05%.

For the compound `CC(=O)C1=C(O)C(=O)N(c2ccc(Br)cc2)C1c1ccc([N+](=O)[O-])cc1` (stereo unspecified), the inhibition was 3.13%.

As for `COc1ccc(N2C(=O)C3C(C2=O)C(C(=O)c2ccccc2)N2CCCC32)cc1` (stereo unspecified), the inhibition is 1.03%.

`COC(=O)c1ccc(CN2C(=O)[C@]3(OCCC=C[C@H]3C)c3c(Br)cccc32)cc1`: the inhibition is 1.8%.

As for `COc1cc(C=NC2CCCCC2)ccc1O`, the inhibition is 3.96%.

For the compound `O=C(Nc1cccc(F)c1)[C@@H]1CCCN1`, the inhibition is 0.99%.

Take `CC(C)CNc1cccc2c1S(=O)(=O)N[C@H](C)CO2`: the inhibition was 0.24%.

In the case of `O=C1C=C(c2cccc(Cl)c2O)C[C@@H](c2ccc(F)cc2)C1`, the inhibition was -0.68%.

For the compound `O=C(O)c1ccccc1Cc1ccc(F)c2ccccc12`, the inhibition is 0.31%.

In the case of `Cc1nc2nc(SCC(=O)Nc3cccc(F)c3)[nH]c2cc1Br`, the inhibition is -0.88%.

As for `O=C(N/N=C\c1ccc(-c2ccc(Cl)c(Cl)c2)o1)C(=O)N1CCCC1`, the inhibition is -0.58%.

As to `CC(=O)C1=C(C)N(Cc2ccc(Cl)cc2)C(=S)NC1c1ccc(F)cc1` (stereo unspecified), the inhibition is 0.08%.

Turning to `COc1cccc(CNC(=O)[C@H]2CCCN2C(=O)[C@H]2CCCN2C(=O)C2CCCCC2)c1`, the inhibition is -0.24%.

`COc1ccc(CNS(=O)(=O)c2cc(Br)ccc2Br)cc1`: the inhibition is 0.62%.

Regarding `CCOC(=O)C1CSCCS(=O)(=O)N1Cc1ccc(Cl)cc1` (stereo unspecified), the inhibition is -0.33%.

On to `COC(=O)c1sccc1N/N=C(\C)c1ccc(F)c(Cl)c1`, for which the inhibition is -0.14%.

Regarding `O=C(N[C@H](Cc1ccccc1)C(=O)N1CCCN(Cc2cccs2)CC1)[C@H]1O[C@@H](n2ccc(=O)[nH]c2=O)[C@H](O)[C@@H]1O`, the inhibition is 0.08%.

For `Cc1ccc(NC(=O)CC2S/C(=N/N=C3\CCCc4ccccc43)NC2=O)cc1` (stereo unspecified), the inhibition is -0.26%.

Consider `CC(=O)C(C)n1cnc2scc(-c3ccc(C)cc3)c2c1=O` (stereo unspecified), for which the inhibition was 0.23%.

Regarding `O=S1(=O)c2c(cccc2N2CCCCC2)O[C@H](COCc2ccccc2)CN1C1CC1`, the inhibition is -0.51%.

Take `O=C(Nc1ccc(C(=O)O)cc1)/C(=C\c1ccccc1)NC(=O)c1ccc(Br)cc1`: the inhibition was -0.28%.

For the compound `O=C(N/N=C/c1ccc2c(c1)OCO2)c1ccc(Cn2cc([N+](=O)[O-])cn2)o1`, the inhibition is 6.14% (active).

In the case of `O=C(CCC(=O)N/N=C/c1ccc(Br)o1)N/N=C/c1ccc(Br)o1`, the inhibition was 1%.

For `COc1ccc(-c2ccc(Nc3ccc(S(=O)(=O)N4CCCC4)cc3)nn2)cc1OC`, the inhibition was 5.88% (active).

In the case of `COc1cc(Nc2nc3ccc(Cl)cc3n3cnnc23)cc(OC)c1OC`, the inhibition is -1.86%.

Turning to `CNS(=O)(=O)c1ccc(NC(=O)C2CC(=O)N(c3ccc(Cl)cc3)C2)cc1` (stereo unspecified), the inhibition is 1.4%.

Take `CCOc1cc(/C=N/NC(=O)c2c(C)nc3ccc(Cl)cn23)ccc1O`: the inhibition is 6.4% (active).

Consider `CCc1nnc(NS(=O)(=O)c2ccc(NC(=S)NC(=O)/C=C/c3cccs3)cc2)s1`, for which the inhibition is 4.76% (active).

In the case of `CCN1C(=O)N[C@@H](CCc2ccccc2)C(C(=O)OC)=C1C`, the inhibition was 0.27%.

For the compound `CCCOC(=O)c1cc2ccccc2oc1=O`, the inhibition is 13% (active).

For the compound `CC(=O)Nc1ccc(S(=O)(=O)Oc2ccc(/C=N/N=C3/NC(=O)C(CC(=O)O)S3)cc2)cc1` (stereo unspecified), the inhibition is 5.33% (active).

In the case of `CC(C)(C)c1ccc(S(=O)(=O)NCC2CCN(C(=O)C(=O)c3cc4ccccc4o3)CC2)cc1`, the inhibition was 1.27%.

`Cc1ccc(CC2(C)C(=O)Nc3ccc(OC(F)(F)F)cc32)cc1` (stereo unspecified): the inhibition was 9.02% (active).

For the compound `Cc1ccc(S(=O)(=O)NCCC(c2ccccc2)c2ccccc2)cc1C(=O)O`, the inhibition is 0%.

Consider `NC(=O)CSc1nnc(NC(=O)c2ccc(Br)o2)s1`, for which the inhibition is 4.64% (active).

With `O=C1N=C(N2CCOCC2)S/C1=C\C=C/c1ccccc1`, the inhibition is 3.23%.

Regarding `O=[N+]([O-])c1ccccc1/C=N/n1c(COc2ccccc2)n[nH]c1=S`, the inhibition was 0.65%.

Consider `COCc1[nH]nc2c1C(c1ccccc1)N(c1ccccc1)C2=O` (stereo unspecified), for which the inhibition was 2.45%.

Turning to `Cc1ccc(S(=O)(=O)c2c[nH]c3ccc(Cl)cc3c2=O)cc1`, the inhibition was -0.29%.

Regarding `COc1ccc(S(=O)(=O)Nc2ccc3c(c2)C(=O)N([C@H](C)CO)C[C@H](C)[C@@H](CN(C)C)OCCCC[C@H](C)O3)cc1`, the inhibition is 0.52%.

In the case of `COCCNC(=S)N/N=C/c1c(C)[nH]c2ccccc12`, the inhibition was 5.52% (active).

Regarding `C=CCNC(=S)NNC(=O)c1ccc(Br)o1`, the inhibition is -0.22%.

For the compound `CC(=O)c1ccc(N2CCN(CC(=O)Nc3ccccc3N3CCOCC3)CC2)cc1`, the inhibition was 4.88% (active).

Turning to `CC1(C(=O)NS(=O)(=O)c2cccc(OC(F)F)c2)CCN1C(=O)C1CC1` (stereo unspecified), the inhibition is 0.29%.

For `OC(CCl)CCl`, the inhibition was -0.37%.

Consider `C=CCOCCN(C)C1=NS(=O)(=O)c2ccccc21`, for which the inhibition is 0.32%.

Consider `O=C(O)c1ccc(F)c(S(=O)(=O)Nc2ccccc2)c1`, for which the inhibition is -0.45%.

As for `CCCCN(C(=O)COc1ccc(NC(C)=O)cc1)C1CCS(=O)(=O)C1` (stereo unspecified), the inhibition was -0.22%.

Take `CCC1SC2=NCCN2C1(O)c1ccc(Cl)cc1` (stereo unspecified): the inhibition is -0.53%.

Consider `Cc1nc2ccccn2c(=O)c1NC(=O)c1ccc(Br)o1`, for which the inhibition is 2.43%.

As for `COc1cccc(CNCc2ccc3c(c2)OCO3)c1`, the inhibition is 0.46%.

Take `Nc1ncnc2c1ncn2C1OC(CO)CC1O` (stereo unspecified): the inhibition is 1.51%.
